# About 83,000 compounds went through this panel and 20% of them were active in at least one assay; those are over-represented in the sample as a whole.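 Cells were grown in 96-well plates and exposed to the test compound at a single concentration for 48 hours; results are reported as percent growth, with values below 10 considered active.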 Calls of active or inactive are those of the source.
# System: NCI-H322M lung
# Assay: NCI-60 one-dose screen, 48 h (100 = growth as untreated, 0 = no growth, -100 = all killed)
# Conditions: 10 µM unless noted
row,Compound,growth
1,COc1ccc(C(=O)NC(=O)Nc2ccc3c(c2)NC(=O)/C3=C\c2[nH]c(C)c(CCC(=O)O)c2C)c(F)c1,50.7% (inactive)
2,Cn1c(I)c(C#C[Si](C)(C)C)c(=O)[nH]c1=O,115% (inactive)
3,COC(=O)c1oc2c(C(C)=O)c(OCCCN(C)C)ccc2c1C,82.2% (inactive)
4,CC(C)NCC(O)COc1ccc(CC(N)=O)cc1 (centres undefined),100% (inactive)
5,O=C(NCCNc1nccc(-c2c(-c3cccc(O)c3)nc3sccn23)n1)Nc1cccc(C(F)(F)F)c1,76.8% (inactive)
6,CNCCCOc1c(Br)cc(CCNC(=O)/C(Cc2ccc(OC)c(Br)c2)=N/O)cc1Br,70.3% (inactive)
7,COc1cccc(-c2nc3sccn3c2-c2ccnc(NCCNC(=O)c3ccccc3)n2)c1,110% (inactive)
8,O=C(N/N=C1\SCC(=O)N1c1ccccc1)c1cc(-c2cc3ccccc3o2)nn1-c1ccccc1,102% (inactive)
9,Cc1ccc2c(c1)Nc1ccc(C)cc1C2(C)C,114% (inactive)
10,COc1cc(NC(C)CCCN2C(=O)c3ccccc3C2=O)c2nccc(C)c2c1OC (centres undefined),102% (inactive)
11,NCC(=O)NS(=O)(=O)OC[C@H]1O[C@@H](n2cnc3c(N)ncnc32)[C@H](O)[C@@H]1O,-1.74% (active)
12,CCN(CC)CC(=O)Nc1c(C)cccc1C,90.2% (inactive)
13,Nc1ncnc2c1c(-c1ccc(Oc3ccccc3)cc1)nn2C[C@@H]1SSC[C@H]1O,36.9% (inactive)
14,COc1cc(/C=C\c2cc(/C=C\c3ccc(O)c(OC)c3)n(C(=O)CNc3ccccc3OC)n2)ccc1O,90.5% (inactive)
15,O=C1OC(N(Cc2ccc(Cl)cc2)c2ccccc2)c2ccccc21 (centres undefined),89.6% (inactive)
16,CN(C)CC/C=C1\c2ccccc2Sc2ccc(Cl)cc21,72.1% (inactive)
17,O=C(Nc1cccc(-n2ccc3c(NC(=O)c4ccccc4)nccc32)c1)Nc1cc(C(F)(F)F)cc(C(F)(F)F)c1,46% (inactive)
18,CCCCC(=O)Nc1nc2ccc(SCCC)cc2s1,82.4% (inactive)
19,CCN(CC)c1ccc(C2CC(c3cc(OC)c(OC)c(OC)c3)=NN2)cc1 (centres undefined),41.5% (inactive)
20,c1ccc2nc(Cn3cc[n+](Cc4ccc5ccccc5n4)c3)ccc2c1,95.3% (inactive)

row,Compound,growth
1,Clc1ccc(OCc2nc(-c3ccccc3)n[nH]2)c(Cl)c1,101% (inactive)
2,CC(C)CNCC(=O)Nc1ccc(Cc2ccc(NC(=O)CNCC(C)C)cc2)cc1,78.2% (inactive)
3,O=C(O)c1ccc(-n2cc(/C=N/Nc3ccc(F)cc3)c(-c3cccc(C(F)(F)F)c3)n2)cc1,76.5% (inactive)
4,CCCCCCCCCCCCCCCCCCNCc1ccc(Cl)cc1,9.39% (active)
5,COc1ccc(CCNC=O)cc1OC,96.4% (inactive)
6,O=C(COc1ccc(Cl)cc1Cl)N1N=C(c2ccc(Cl)cc2Cl)CC1(O)c1cc(F)c(Cl)cc1Cl (centres undefined),110% (inactive)
7,Cc1nccc2c3ccc(OCc4cn(Cc5ccc(Br)cc5)nn4)cc3n(CCCc3ccccc3)c12,85.9% (inactive)
8,COc1ccc(-c2c(C#N)cnc(N)c2-c2nc3cc(C)c(C)cc3[nH]2)cc1,38.2% (inactive)
9,O=c1c2ccccc2[nH]n1Cc1ccc2c(c1)OCO2,97.6% (inactive)
10,COc1cc(Nc2ncccc2C(=O)Nc2nc3ccc(F)cc3s2)cc(OC)c1OC,90.8% (inactive)
11,Cc1ccc(Cn2cc(COc3ccc4c5ccnc(C)c5n(CCCc5ccccc5)c4c3)nn2)cc1,90.6% (inactive)
12,O=C(Nc1ccc(-n2ccc3c(NC(=O)c4ccccc4)ncnc32)cc1)Nc1ccc(Cl)c(C(F)(F)F)c1,36% (inactive)
13,CCCCOc1c(N)cc(Cl)cc1C(=O)OCCN(CC)CC,86% (inactive)
14,CC(Cl)(CCl)CS(=O)(=O)c1ccc(Cl)cc1 (centres undefined),100% (inactive)
15,CCc1c(C)c2cc3c(c(C)c2oc1=O)OCC(=O)N3,60.7% (inactive)
16,Cc1ccc(NC(=O)CN2CCOCC2)cc1Cl,93.4% (inactive)
17,CC1(C)CC(=O)C2=C(C1)OC1=C(C(=O)CC(C)(C)C1)C2c1ccc(OCc2cn(-c3ccc(F)cc3F)nn2)cc1,105% (inactive)
18,COc1cccc(-c2nc3sccn3c2-c2ccnc(NCCNC(=O)Nc3cccc(C(F)(F)F)c3)n2)c1,81.3% (inactive)
19,CN(C)c1ccc(/C=N/N=C(N)N)cc1,99.4% (inactive)

# From PubChem BioAssay (NCI)
